# Measurements taken from PubChem BioAssay.
# Activity calls are given as the source filed them.
# Legend:
# [1] = tested on: PRMT1 (protein arginine N-methyltransferase 1); experiment: PRMT1 binders on small-molecule microarrays, primary screen, biochemical, small-molecule microarray, 635 nm fluorescence (AID 1088); conditions: small-molecule microarray binding, higher = more signal;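 also: binding of Prmt1 protein to compounds spotted on small-molecule microarray slides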
# [2] = yeast growth modulation, basal conditions, primary screen, YJM789 clinical isolate, OD600, 24 h (AID 1089);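 also: growth of clinical yeast isolate S. cerevisiae YJM 789 seeded 1000 cells per well; test concentration not given here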; conditions: S. cerevisiae YJM789 growth, higher = more signal, called active from +8 up or from −8 down
# [3] = fission yeast growth modulation, primary screen, strain 972, OD600, 24 h, no modulator (AID 1090);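 also: basal condition with compound alone and no growth modifier present; test concentration not given here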; conditions: S. pombe 972 growth, higher = more signal, called active from +8 up or from −8 down
# [4] = S. cerevisiae growth modulation with rapamycin, primary screen, strain BY4716, OD600, 96 h (AID 1091); conditions: higher = more signal, called active from +8 up or from −8 down; also: test concentration not given here
# [5] = target: Torsin-1A-interacting protein 2 (Homo sapiens) (UniProt Q8NFQ8); experiment: LULL1 binders on small-molecule microarray, primary screen, cell lysate, human LULL1 lysate, 635/667 nm fluorescence (AID 1092); conditions: hLULL1 lysate binding, 635 nm fluorescence, higher = more signal;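 also: probe is lysate of COS7 cells overexpressing human LULL1; score merges per-feature 667 nm fluorescence with signal-to-noise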
# [6] = E. coli growth modulation, two-sided OD650, primary screen, E. coli filamentation project, strain DRC41, 24 h (AID 1093); conditions: OD650, 24 h, higher = more signal, called active from +8 up or from −8 down;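 also: MC1000 strain lacking acrAB efflux and sulA so SOS filamentation is blocked; test concentration not given here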
# [7] = small-molecule microarray binders of probe aLefty2, primary screen, biochemical, biotinylated probe, 635/667 nm fluorescence (AID 1094); conditions: higher = more signal;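 also: score merges spot fluorescence near 667 nm with spot signal-to-noise ratio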
# [8] = tested on: Noggin (protein binding on small-molecule microarray); experiment: Noggin binders on small-molecule microarray, primary screen, biochemical, 635/667 nm fluorescence (AID 1095); conditions: 635 nm fluorescence, higher = more signal;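 also: score merges 667 nm feature fluorescence with signal to noise over triplicate slides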
# [9] = target: Neurogenic locus notch homolog protein 3 (Homo sapiens) (UniProt Q9UM47); experiment: NOTCH3 binders on small-molecule microarray, primary screen, biochemical, 635/667 nm fluorescence (AID 1096); conditions: NOTCH3 binding, 635 nm fluorescence, higher = more signal
# [10] = small-molecule microarray binders of probe aEGFR, primary screen, biochemical, biotinylated probe, 635/667 nm fluorescence (AID 1097); conditions: higher = more signal;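 also: probe is a biotinylated anti-EGFR antibody binding compounds printed on slides; score combines fluorescence near 667 nm and signal to noise of each spot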
# [11] = tested on: Plasmodium falciparum Sir2 (PF13_0152, Sir2A); experiment: pfSir2 binders on small-molecule microarrays, primary screen, biochemical, small-molecule microarray, 635 nm fluorescence (AID 1098); conditions: small-molecule microarray binding, fluorescence 635 nm; higher = more signal;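 also: score merges spot fluorescence intensity with its signal-to-noise ratio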
# [12] = small-molecule microarray binders of probe aDKK1, primary screen, biochemical, biotinylated probe, 635/667 nm fluorescence (AID 1099); conditions: higher = more signal;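 also: score merges 667nm spot fluorescence with signal to noise across triplicate slides; reference of the scale not given here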
# [13] = small-molecule microarray binders of probe aCHRDL2, primary screen, biochemical, biotinylated probe, 635/667 nm fluorescence (AID 1100); conditions: higher = more signal
# [14] = splicing luciferase reporter signal modulators, primary screen, spliceosome inhibition project, cell-based, HEK293, splice +/- reporter (AID 1101); conditions: luminescence, 24 h, higher = more signal, called active from +8 up or from −8 down;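 also: HEK293 cells carrying a splicing-competent luciferase reporter gene; test concentration not given here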
# [15] = target: Fibroblast growth factor 10 (Homo sapiens) (UniProt O15520); experiment: FGF10 binders on small-molecule microarrays, primary screen, biochemical, small-molecule microarray, 635 nm fluorescence (AID 1102); conditions: FGF10 binding, fluorescence 635 nm, higher = more signal
# [16] = tested on: glycogen synthase kinase-3 (GSK3A per assay name; protocol says GSK3B); experiment: GSK3 binders on small-molecule microarrays, primary screen, biochemical, small-molecule microarray, 635 nm fluorescence, GSK3A (AID 1103); conditions: small-molecule microarray binding, fluorescence 635 nm; higher = more signal; also: the record names both GSK3A and GSK3B
# [17] = target: Epidermal growth factor receptor (Homo sapiens) (UniProt P00533); experiment: EGFR binders on small-molecule microarrays, primary screen, biochemical, small-molecule microarray, 635 nm fluorescence (AID 1104); conditions: EGFR binding, higher = more signal;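 also: score merges 667 nm emission intensity with spot signal to noise over triplicate slides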
# [18] = target: Follistatin-related protein 3 (Homo sapiens) (UniProt O95633); experiment: FSTL3 binders on small-molecule microarrays, primary screen, biochemical, small-molecule microarray, 635 nm fluorescence (AID 1105); conditions: FSTL3 binding, higher = more signal;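 also: score merges emission near 667 nm and signal to noise per printed spot across three slides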
# [19] = target: Dickkopf-related protein 1 (Homo sapiens) (UniProt O94907); experiment: DKK1 binders on small-molecule microarrays, primary screen, biochemical, small-molecule microarray, 635 nm fluorescence scan (AID 1106); conditions: DKK1 binding, higher = more signal;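 also: score merges emission near 667 nm with signal to noise over three replicate slides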
# [20] = tested on: Inhibin beta A chain (activin A); experiment: INHBA (activin A) binders on microarrays, primary screen, biochemical, small-molecule microarray, 635 nm fluorescence scan (AID 1107); conditions: small-molecule microarray binding, higher = more signal;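 also: mouse activin A protein probed at 4.33 µg/mL on printed slides; score merges bound-protein fluorescence near 667 nm with spot signal-to-noise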
# Sequence of Dickkopf-related protein 1 (Homo sapiens) (O94907 whole entry, looked up): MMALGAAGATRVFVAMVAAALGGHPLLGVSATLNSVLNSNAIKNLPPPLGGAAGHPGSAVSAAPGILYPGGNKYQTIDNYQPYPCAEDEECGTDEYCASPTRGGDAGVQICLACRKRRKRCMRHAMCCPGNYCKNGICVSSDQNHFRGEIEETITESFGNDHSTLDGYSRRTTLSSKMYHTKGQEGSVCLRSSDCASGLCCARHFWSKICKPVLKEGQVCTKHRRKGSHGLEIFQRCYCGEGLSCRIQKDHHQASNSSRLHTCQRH
# Sequence of Follistatin-related protein 3 (Homo sapiens) (O95633 whole entry, looked up): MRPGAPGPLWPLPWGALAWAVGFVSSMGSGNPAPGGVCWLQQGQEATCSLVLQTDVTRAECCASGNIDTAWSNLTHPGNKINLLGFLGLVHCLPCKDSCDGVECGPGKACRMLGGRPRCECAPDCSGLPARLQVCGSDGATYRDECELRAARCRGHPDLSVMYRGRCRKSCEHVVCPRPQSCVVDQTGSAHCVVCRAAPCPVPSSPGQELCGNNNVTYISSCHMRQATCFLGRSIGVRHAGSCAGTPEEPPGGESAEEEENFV
# Sequence of Torsin-1A-interacting protein 2 (Homo sapiens) (Q8NFQ8 whole entry, looked up): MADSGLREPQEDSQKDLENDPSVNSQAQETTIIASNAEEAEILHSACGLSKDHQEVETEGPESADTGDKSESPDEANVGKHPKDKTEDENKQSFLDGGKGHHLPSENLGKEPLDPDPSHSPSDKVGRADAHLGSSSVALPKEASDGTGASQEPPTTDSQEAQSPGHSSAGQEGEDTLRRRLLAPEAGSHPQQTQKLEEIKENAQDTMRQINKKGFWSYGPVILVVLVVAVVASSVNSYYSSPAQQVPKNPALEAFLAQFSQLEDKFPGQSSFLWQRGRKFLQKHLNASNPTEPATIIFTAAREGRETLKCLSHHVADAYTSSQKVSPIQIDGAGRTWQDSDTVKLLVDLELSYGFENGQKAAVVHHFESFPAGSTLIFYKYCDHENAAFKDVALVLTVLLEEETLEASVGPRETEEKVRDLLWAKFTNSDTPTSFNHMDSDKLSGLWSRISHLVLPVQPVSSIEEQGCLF
# Sequence of Neurogenic locus notch homolog protein 3 (Homo sapiens) (Q9UM47 whole entry, looked up): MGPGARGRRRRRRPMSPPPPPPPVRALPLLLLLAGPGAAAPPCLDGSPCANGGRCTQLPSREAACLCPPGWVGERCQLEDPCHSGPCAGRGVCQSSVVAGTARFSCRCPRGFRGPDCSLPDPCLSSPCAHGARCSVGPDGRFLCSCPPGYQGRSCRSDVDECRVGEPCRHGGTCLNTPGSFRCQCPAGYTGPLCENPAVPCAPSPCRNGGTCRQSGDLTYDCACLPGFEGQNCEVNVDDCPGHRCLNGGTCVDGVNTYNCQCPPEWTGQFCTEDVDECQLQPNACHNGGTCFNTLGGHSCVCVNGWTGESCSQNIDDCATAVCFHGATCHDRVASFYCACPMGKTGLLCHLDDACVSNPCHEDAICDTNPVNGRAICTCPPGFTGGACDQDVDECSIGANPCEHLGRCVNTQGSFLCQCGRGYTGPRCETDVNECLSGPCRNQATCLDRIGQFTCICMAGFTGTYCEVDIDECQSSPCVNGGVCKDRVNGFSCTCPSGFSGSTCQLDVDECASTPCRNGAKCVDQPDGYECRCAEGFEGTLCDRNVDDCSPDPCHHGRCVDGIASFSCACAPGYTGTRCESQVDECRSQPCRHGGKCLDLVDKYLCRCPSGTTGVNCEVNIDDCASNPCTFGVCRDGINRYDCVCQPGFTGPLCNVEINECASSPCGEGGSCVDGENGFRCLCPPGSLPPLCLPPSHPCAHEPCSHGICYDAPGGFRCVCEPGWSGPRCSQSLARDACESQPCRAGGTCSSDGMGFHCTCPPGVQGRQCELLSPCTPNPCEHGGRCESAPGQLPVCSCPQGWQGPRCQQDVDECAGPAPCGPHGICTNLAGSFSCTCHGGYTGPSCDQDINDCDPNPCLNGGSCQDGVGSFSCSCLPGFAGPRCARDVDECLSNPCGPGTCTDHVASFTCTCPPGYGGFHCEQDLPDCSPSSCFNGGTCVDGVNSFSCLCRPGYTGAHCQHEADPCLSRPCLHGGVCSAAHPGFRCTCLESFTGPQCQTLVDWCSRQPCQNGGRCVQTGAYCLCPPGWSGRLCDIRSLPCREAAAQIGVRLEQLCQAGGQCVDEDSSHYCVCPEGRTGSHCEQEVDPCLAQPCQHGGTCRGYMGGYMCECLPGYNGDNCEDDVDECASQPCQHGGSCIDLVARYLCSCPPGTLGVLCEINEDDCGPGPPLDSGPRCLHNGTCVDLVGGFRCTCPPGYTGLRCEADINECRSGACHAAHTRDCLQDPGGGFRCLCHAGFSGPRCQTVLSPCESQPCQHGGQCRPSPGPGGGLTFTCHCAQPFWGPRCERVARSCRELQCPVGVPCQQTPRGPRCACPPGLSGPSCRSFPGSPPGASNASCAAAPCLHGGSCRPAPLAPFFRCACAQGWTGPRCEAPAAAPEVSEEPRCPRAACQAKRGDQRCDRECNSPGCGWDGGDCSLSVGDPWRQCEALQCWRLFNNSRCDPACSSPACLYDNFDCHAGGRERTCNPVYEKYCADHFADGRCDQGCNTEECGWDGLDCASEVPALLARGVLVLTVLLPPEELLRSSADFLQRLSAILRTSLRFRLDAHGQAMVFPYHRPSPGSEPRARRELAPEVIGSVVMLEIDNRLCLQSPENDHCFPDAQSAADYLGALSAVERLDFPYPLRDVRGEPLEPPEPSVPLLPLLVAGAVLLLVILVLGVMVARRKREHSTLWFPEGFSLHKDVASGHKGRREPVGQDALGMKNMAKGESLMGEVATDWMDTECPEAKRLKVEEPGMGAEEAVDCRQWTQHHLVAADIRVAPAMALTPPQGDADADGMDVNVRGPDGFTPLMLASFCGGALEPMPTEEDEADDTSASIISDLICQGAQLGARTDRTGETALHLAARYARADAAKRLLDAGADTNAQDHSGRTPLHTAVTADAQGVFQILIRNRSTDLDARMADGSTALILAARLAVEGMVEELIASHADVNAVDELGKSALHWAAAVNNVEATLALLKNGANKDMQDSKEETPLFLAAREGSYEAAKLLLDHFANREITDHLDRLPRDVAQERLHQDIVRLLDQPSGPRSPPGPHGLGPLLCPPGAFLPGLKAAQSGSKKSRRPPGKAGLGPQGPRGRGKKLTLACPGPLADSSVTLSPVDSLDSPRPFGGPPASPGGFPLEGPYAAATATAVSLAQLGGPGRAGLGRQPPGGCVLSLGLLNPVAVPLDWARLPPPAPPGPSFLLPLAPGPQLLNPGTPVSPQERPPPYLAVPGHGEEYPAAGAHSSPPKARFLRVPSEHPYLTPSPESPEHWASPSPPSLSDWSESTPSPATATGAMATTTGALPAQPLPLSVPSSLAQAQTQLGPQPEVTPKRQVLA
# Sequence of Epidermal growth factor receptor (Homo sapiens) (P00533 whole entry, looked up): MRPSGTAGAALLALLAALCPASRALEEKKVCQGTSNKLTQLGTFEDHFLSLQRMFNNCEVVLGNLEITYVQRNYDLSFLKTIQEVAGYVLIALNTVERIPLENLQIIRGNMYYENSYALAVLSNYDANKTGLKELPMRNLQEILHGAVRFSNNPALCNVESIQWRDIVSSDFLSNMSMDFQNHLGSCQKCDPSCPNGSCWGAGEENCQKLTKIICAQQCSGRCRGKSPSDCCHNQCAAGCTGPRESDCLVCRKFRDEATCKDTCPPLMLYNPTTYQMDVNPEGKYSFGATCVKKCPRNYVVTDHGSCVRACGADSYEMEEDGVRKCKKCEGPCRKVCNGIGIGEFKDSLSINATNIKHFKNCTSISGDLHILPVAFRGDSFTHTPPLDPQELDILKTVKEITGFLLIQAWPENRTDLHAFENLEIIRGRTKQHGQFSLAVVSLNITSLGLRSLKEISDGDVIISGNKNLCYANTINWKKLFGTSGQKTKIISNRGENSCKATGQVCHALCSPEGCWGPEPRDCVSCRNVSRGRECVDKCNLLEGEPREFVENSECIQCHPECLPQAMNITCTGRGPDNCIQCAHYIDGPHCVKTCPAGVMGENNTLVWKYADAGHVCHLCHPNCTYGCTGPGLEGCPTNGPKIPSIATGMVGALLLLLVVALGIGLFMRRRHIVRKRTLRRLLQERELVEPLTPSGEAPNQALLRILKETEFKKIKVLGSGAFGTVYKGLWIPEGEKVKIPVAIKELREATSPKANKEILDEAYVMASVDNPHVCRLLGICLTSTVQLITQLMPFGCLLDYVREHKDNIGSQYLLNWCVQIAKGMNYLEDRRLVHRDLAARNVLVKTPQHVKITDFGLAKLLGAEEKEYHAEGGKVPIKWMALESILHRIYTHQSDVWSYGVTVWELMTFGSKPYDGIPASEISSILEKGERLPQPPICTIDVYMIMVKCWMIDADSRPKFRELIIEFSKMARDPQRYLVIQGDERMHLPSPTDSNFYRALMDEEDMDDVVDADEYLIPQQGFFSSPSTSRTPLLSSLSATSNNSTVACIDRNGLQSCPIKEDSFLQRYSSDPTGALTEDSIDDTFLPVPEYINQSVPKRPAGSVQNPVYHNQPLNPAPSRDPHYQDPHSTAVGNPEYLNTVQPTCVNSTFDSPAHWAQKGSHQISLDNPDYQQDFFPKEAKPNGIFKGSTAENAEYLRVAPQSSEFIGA
# Sequence of Fibroblast growth factor 10 (Homo sapiens) (O15520 whole entry, looked up): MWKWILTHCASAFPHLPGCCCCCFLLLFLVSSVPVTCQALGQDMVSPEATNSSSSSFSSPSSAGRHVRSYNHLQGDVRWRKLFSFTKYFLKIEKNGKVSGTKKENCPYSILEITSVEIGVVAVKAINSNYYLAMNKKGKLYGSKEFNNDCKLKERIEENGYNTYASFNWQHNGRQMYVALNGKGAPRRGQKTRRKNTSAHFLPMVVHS
Structure (SMILES),composite z-score [1],z-score [2],z-score [3],z-score [4],composite z-score [5],z-score [6],composite z-score [7],composite z-score [8],composite z-score [9],composite z-score [10],composite z-score [11],composite z-score [12],composite z-score [13],z-score [14],composite z-score [15],composite z-score [16],composite z-score [17],composite z-score [18],composite z-score [19],composite z-score [20]
COc1ccc([Si](C)(C)[C@@H]2[C@@H](CC(=O)N(CCO)Cc3ccccc3)O[C@]3(C(=O)N(Cc4ccc(N5C(=O)c6cccc7cccc5c67)cc4)c4ccccc43)[C@H]2C)cc1,1.57,0.655 (inactive),0.27 (inactive),3.51 (inactive),1.63,0.309 (inactive),-0.0785,0.77,0.223,-0.116,1.17,-0.0669,0.0161,-1.33 (inactive),0.404,0.01,0.317,0.12,0.283,0.516
CC(C)N1C(=O)c2ccccc2[C@](C)(C(=O)NCC(F)(F)F)[C@@H]1c1ccc(CO)cc1,-0.42,-0.337 (inactive),-0.837 (inactive),-0.674 (inactive),1.64,0.537 (inactive),0.146,-1.4,-0.445,-0.179,0.0632,0.698,1.06,0.88 (inactive),-1.28,-0.907,-0.333,-0.961,-0.693,0.177
CCCCCCc1nc(Cc2cc(OC)c(OC)c(OC)c2)cc2c1[Si](C(C)C)(C(C)C)O[C@H]2c1ccccc1,0.811,0.153 (inactive),0.87 (inactive),0.0217 (inactive),-0.0751,-1.41 (inactive),-0.176,0.619,0.819,-0.0975,0.268,-0.333,-0.511,-0.189 (inactive),0.351,0.124,0.569,0.594,0.548,0.882
CCOc1cc(C(O)C2C=CC3C(=O)N(c4ccccc4)C(=O)C3N2Nc2ccccc2F)ccc1O (stereo not given),0.196,1.54 (inactive),-0.428 (inactive),1.81 (inactive),3.01,-0.199 (inactive),0.615,-0.596,0.0983,0.561,1.53,1.42,0.762,0.101 (inactive),0.208,-0.186,0.232,-0.271,-0.344,0.604
CCCCCC1=C2CNC(Cc3ccccc3)(C(=O)OC)C=C2C(C)C1=O (stereo not given),-0.488,0.194 (inactive),-0.331 (inactive),1.2 (inactive),2.5,-0.791 (inactive),0.226,-1.49,-0.638,-0.0632,0.0442,0.926,1.37,73.6 (active),-0.0286,-1.16,-0.779,-0.733,-1.84,1.47
C=CCNC(=O)[C@@H]1[C@H]2C(=O)O[C@H](c3ccccc3)[C@H](c3ccccc3)N2[C@H](c2ccc(OCCO)cc2)[C@@]12C(=O)Nc1ccc(C#CC3(O)CCCCCC3)cc12,1.45,1.84 (inactive),0.267 (inactive),4.71 (inactive),2.55,1.2 (inactive),0.0208,1.03,1.07,0.0519,1.42,0.535,0.65,-1.43 (inactive),0.986,1.22,0.378,0.826,0.371,-0.0995
C=C(COC)C(=O)CC[C@@H](OC(=O)c1ccccc1-c1ccccc1C(=O)O)c1ccc(OCCO)cc1,1.39,-0.656 (inactive),-0.943 (inactive),-0.856 (inactive),0.886,0.315 (inactive),-0.0341,1.26,0.505,-0.139,0.398,-0.321,0.0721,0.833 (inactive),0.983,-0.278,-0.487,0.684,0.0668,1.08
CC1CC/C=C\[C@H]2OC34C=CCN(C(C)(C)C)C(=O)[C@H]3N(CCCO)C(=O)[C@@H]4C2C(=O)O1 (stereo not given in full),-0.672,0.884 (inactive),0.743 (inactive),1.14 (inactive),1.86,0.545 (inactive),-0.214,-0.556,-0.281,-0.249,0.28,-0.107,0.4,0.964 (inactive),-0.0987,-0.592,-0.927,-0.943,-0.863,0.406
CCCC[C@H]1C[C@@H]1[C@@H]1N(C(C)=O)[C@H](c2cccc(OC)c2)CC12CC2,-0.383,-0.872 (inactive),-8.39 (active),-1.82 (inactive),0.755,-0.563 (inactive),0.116,-0.502,-0.27,0.0192,-0.497,0.692,0.878,-1.86 (inactive),0.0847,0.114,-0.0128,0,-0.556,0.596
CCCNC(=O)[C@@]1(Sc2ccc(C)cc2)CC(=O)N(Cc2ccccc2Cl)[C@@H]1c1ccc(CO)cc1I,0.16,-1.17 (inactive),-3.81 (inactive),1.82 (inactive),2.08,0.545 (inactive),0.328,-1.24,-0.502,-0.267,0.958,0.147,0.864,-0.766 (inactive),-0.87,-0.51,-1.49,-1.14,-1.54,0.472
CN1C(=O)C2C(C3CC3)C=C3CN(Cc4cccc(Cl)c4)[C@@H]([C@@H](O)Cc4ccccc4)C3C2C1=O (stereo not given in full),1.57,0.347 (inactive),-1.87 (inactive),-0.539 (inactive),2.94,1.71 (inactive),-0.126,1.23,1.15,-0.0679,1.11,-0.217,-0.534,-1.32 (inactive),0.939,1.13,0.621,0.961,0.396,-0.262
C=CCC(OC(C)=O)[C@@H]1[C@@H](N(Cc2ccc(-c3cccc(C(F)(F)F)c3)o2)C(=O)c2ccc(-c3ccccc3)cc2)c2cc(OCCCO)ccc2N1C(=O)c1ccc2ccccc2c1 (stereo not given in full),-1.39,0.729 (inactive),1.16 (inactive),0.136 (inactive),0.254,-0.28 (inactive),-0.0485,0.28,0.461,-0.0828,0.194,-0.151,0.397,0.697 (inactive),0.225,0.099,0.1,0.695,0.15,1.22
C=CCNC(=O)[C@H]1[C@@H]2C(=O)O[C@@H](c3ccccc3)[C@@H](c3ccccc3)N2[C@@H](c2ccc(OCCO)cc2)[C@]12C(=O)Nc1ccc(C#CC3(O)CCCCCC3)cc12,1.53,2.3 (inactive),1.42 (inactive),5.09 (inactive),2.11,1.61 (inactive),0.323,1.4,1.08,0.0432,1.19,0.514,0.446,-0.313 (inactive),1.29,1.3,0.982,1.29,0.527,0.996
Cc1ccc(S[C@]2(C(=O)NCc3ccccc3)CC(=O)N(Cc3ccccc3C(F)(F)F)[C@@H]2c2ccc(CO)cc2)cc1,0.884,-1.61 (inactive),0.447 (inactive),-0.417 (inactive),1.05,0.837 (inactive),-0.154,-1.16,-0.64,-0.272,0.537,0.0191,0.984,-0.284 (inactive),-0.915,-1.13,-1.22,-1.28,-1.72,0.242
C[C@@H]1ON(c2ccc(I)cc2)[C@H](c2cccc(NC(=O)OCC3c4ccccc4-c4ccccc43)c2)[C@H]1C(=O)N1C(=O)OC[C@H]1Cc1ccccc1,0.908,0.882 (inactive),0.534 (inactive),1.33 (inactive),0.77,1.28 (inactive),0.437,0.493,0.893,0.0773,0.683,1.04,-0.387,-0.271 (inactive),0.252,0.529,0.325,0.951,1.05,0.529
C=C(CCCC)/C(=C/C[C@H](OC(=O)c1ccncc1)c1ccc(OCCO)cc1)c1cnc2ccccc2c1,1.51,0.144 (inactive),-2.06 (inactive),0.199 (inactive),1.26,0.7 (inactive),-0.0306,1.17,1.09,0.0129,1.47,-0.107,0.164,-0.0197 (inactive),0.898,0.829,0.776,1.45,0.768,1.36
CC(C)C(=C=CC[C@H](O)c1ccccc1OCCO)C[C@H](O)COCc1ccccc1,0.251,-0.024 (inactive),-1.26 (inactive),-0.501 (inactive),2.8,-0.0543 (inactive),-0.187,-0.0604,-0.287,-0.13,1.63,-0.293,-0.0177,-0.114 (inactive),0.444,-0.409,-0.593,-0.428,-0.42,0.482
NC(=O)NCC#Cc1ccc2c(c1)[C@]1(C(=O)N2)[C@H](c2ccc(OCCO)cc2)N2[C@H](c3ccccc3)[C@H](c3ccccc3)OC(=O)[C@H]2[C@@H]1C(=O)O,-0.541,0.467 (inactive),-0.662 (inactive),0.23 (inactive),-0.143,0.775 (inactive),-0.139,-0.292,-0.343,-0.209,1.05,0.151,0.654,-0.708 (inactive),-0.808,-1.84,-0.716,-0.567,-0.57,0.993
O=C1C=C(c2ccccc2)C(=O)C2=C1CC([C@H]1Oc3ccccc3S(=O)(=O)N3CCC[C@@H]13)=CC2,0.345,-0.418 (inactive),-3.32 (inactive),13.4 (active),-0.101,0.542 (inactive),-0.183,-0.194,0.0989,-0.135,-0.365,-0.191,-0.569,-2.32 (inactive),0.0925,-0.009,0.0548,-0.365,0.155,0.718
